AmpC no deterg: inhibitors of E. coli AmpC beta-lactamase without detergent; P00811; AmpC nitrocefin hydrolysis, absorbance 480 nm, 0.0001% Triton; Potency, µM (top dose mostly 57.1 µM), for inactives: top-dose activity change, negative = inhibition, actives largely listed as inhibitors; hit rate 0.52% among 330,000; AID 485341;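 further: potency means the concentration at half of the fitted maximal effect; plate controls were no compound for no effect and no enzyme for full effect; nearly all actives have a fitted effect of over 20% in size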
Target sequence (P00811 whole entry, looked up): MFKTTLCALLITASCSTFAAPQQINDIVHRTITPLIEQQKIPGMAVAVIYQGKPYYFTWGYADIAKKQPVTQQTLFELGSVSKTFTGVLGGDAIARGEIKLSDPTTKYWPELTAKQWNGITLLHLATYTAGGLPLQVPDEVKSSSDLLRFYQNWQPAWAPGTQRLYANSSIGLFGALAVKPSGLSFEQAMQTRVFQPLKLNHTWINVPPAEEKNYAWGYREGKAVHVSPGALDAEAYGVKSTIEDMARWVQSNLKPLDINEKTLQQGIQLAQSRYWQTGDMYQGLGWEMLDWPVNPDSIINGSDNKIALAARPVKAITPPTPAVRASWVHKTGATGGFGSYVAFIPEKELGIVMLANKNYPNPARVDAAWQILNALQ
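20 mM phosphate pH 7.0 + 0.01% (detergent screen) or 0.0001% Triton X-100; 5.3 nM AmpC reagent; cpd preinc 15 min RT; nitrocefin (800 uM stock) to start; A480 q20 s × 4 min; Activity was normalised to no-enzyme and no-compound control wells.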
CHX counter: counter-screen hit for Shiga toxin inhibitors, cycloheximide; cell reporter, cycloheximide protein synthesis inhibition counterscreen; max response, %; hit rate 12% among 300,000; AID 2314; in the data active means max response mostly above about 13%, no sharp cut-off; inactive means mostly below about 14%; further: read at 38.3 µM for the half of the compounds with a filed dose; 0% is about no effect
NS1 function inh: influenza NS1 inhibition; AID 2326; Potency, µM (titrated, usually from 46.1 µM), without a hit: top-dose activity, positive = more growth; hit rate 0.4% among 270,000; calls by dose curve; further: potency means the concentration at half of the fitted maximal effect; actives are rising curves; nearly all actives have a fitted effect of over 50% in size
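S. cerevisiae expressing influenza A NS1, grown in glucose, washed, then diluted 1:100 into pH 6.0 -URA galactose medium with 23 nl compound. Growth recovery read as OD600; NS1-free strain serves as control.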
AmpC inh detg: blocks E. coli AmpC beta-lactamase in detergent assay | P00811 | AmpC hydrolysis of nitrocefin, absorbance 480 nm, 0.01% Triton | Potency, µM (titrated, usually from 114 µM), for inactives: at the top dose activity change, negative = inhibition, most hits filed as inhibitors | hit rate 0.041% among 370,000 | AID 485294;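 further: potency means the concentration at half of the fitted maximal effect; 0% = no-compound wells and -100% = no-enzyme wells; nearly all actives have a fitted effect of over 25% in size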
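20 mM phosphate pH 7.0 + 0.01% (detergent screen) or 0.0001% Triton X-100; 5.3 nM AmpC reagent; cpd preinc 15 min RT; nitrocefin (800 uM stock) to start; A480 q20 s × 4 min; Activity was normalised to no-enzyme and no-compound control wells.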
Shiga toxin inh: inhibitors of Shiga toxin in Vero cells. hit rate 9.2% among 290,000. inhibition, % at 38.7 µM. Vero cells, Shiga toxin protein synthesis inhibition reporter; in the data active means inhibition mostly above about 28%, no sharp cut-off; inactive means mostly below about 43%; further: 0% is about no effect
The depositor's hits bear a star. This is one part of a sample in which hits are shown more often than they occur. Unless noted, the call rests on the fitted dose curve; in most records, active means well fitted curve in the direction sought with a large enough effect; inconclusive means small, poorly fitted or top-dose-only effect, or another doubt; inactive means no such curve, though single readings can be large; an effect the other way counts as inactive or inconclusive.

For Cc1ccccc1C(=O)NC(=S)Nc1ccccc1N1CCCC1 the results were AmpC no deterg -33.9%, CHX counter -3.2, NS1 function inh 2.0%, AmpC inh detg 2.4% and Shiga toxin inh 8.3.
Screening COc1ccccc1CNC(=O)c1cc(-c2ccccc2C)n(CC2CC(c3cccc([N+](=O)[O-])c3)=NO2)n1 (stereo unspecified) returned AmpC no deterg -21.1% and AmpC inh detg -10.4%.
For C=CCn1c(SCc2cc(C(C)=O)ccc2OCC)nc2ccccc2c1=O the results were AmpC no deterg 19.6%, CHX counter -0.5, NS1 function inh 24.3%, AmpC inh detg inconclusive and Shiga toxin inh -11.3.
Cc1cc(C)cc(OC(=O)c2cc(-c3ccc4c(c3)OCCO4)on2)c1 was read as AmpC inh detg 13.5%.
Screening COc1ccc(C(=O)NCc2nnc(SCC(=O)Nc3ccccc3)n2-c2ccccc2)cc1 returned AmpC inh detg 16.6%.
Screening COCCCNC(=O)C1CCCN(c2nn3cc(-c4ccc(C)cc4)nc3s2)C1 (stereo unspecified) returned AmpC inh detg 20.5%.
Screening CC(C)Oc1ccc(CNC(=O)CCCn2c(=O)c3cccn3c3ccccc32)cc1 returned AmpC inh detg -3.4%.
For c1ccc(-c2csc(NC3=NCCCCC3)n2)cc1 the results were AmpC no deterg 1.0%, CHX counter 42.8*, NS1 function inh -4.0%, AmpC inh detg -20.6% and Shiga toxin inh 35.4.
`CN(C)c1ccc(NC(=O)C2C3C=CC(C3)C2C(=O)O)cc1` (stereo unspecified) gave AmpC no deterg -17.0%, CHX counter 19.7*, NS1 function inh 8.1%, AmpC inh detg -4.1% and Shiga toxin inh 66.4*.
`COc1ccc(-c2c(-c3ccc4c(c3)OCO4)noc2C)cn1` gave AmpC no deterg inconclusive, CHX counter 24.8*, NS1 function inh -64.6%, AmpC inh detg -9.1% and Shiga toxin inh 66.7*.
`CCOC(=O)C1=NN(C(=O)c2cccc(Br)c2)C(O)(C(C)(C)C)C1` (stereo unspecified) gave AmpC no deterg -11.1%, CHX counter 19.5*, NS1 function inh -10.9%, AmpC inh detg 5.0% and Shiga toxin inh 73.7*.
`CCOc1ccc(/C=C/C(=O)CCC(=O)O)cc1` gave AmpC no deterg -21.1%, CHX counter 53.9*, NS1 function inh -2.1%, AmpC inh detg 9.0% and Shiga toxin inh 73.7*.
For CCc1ccc(OCC(=O)O/N=C(\N)c2ccccn2)cc1 the results were AmpC no deterg -10.9%, CHX counter 54.3*, NS1 function inh -47.9%, AmpC inh detg 3.5% and Shiga toxin inh 84.8*.
`O=C(COc1ccc(Cl)cc1)Nc1ncc([N+](=O)[O-])s1` gave AmpC no deterg -42.5%, CHX counter 47.6*, AmpC inh detg -0.8% and Shiga toxin inh 146.5*.
Screening COC(=O)C1C[C@@H]2C3=C(C(=O)[C@@](C)(NC(=O)c4ccccc4)C3[C@H](C(=O)OC)C1)[C@H](C)n1c(=O)n(-c3ccccc3)c(=O)n12 (stereo partly specified) returned CHX counter 11.0 and Shiga toxin inh 31.0.
`O=Cc1ccc(-c2nc3ccccc3s2)o1` gave AmpC no deterg -17.4%, CHX counter 29.1*, NS1 function inh -35.0%, AmpC inh detg 6.5% and Shiga toxin inh 60.6*.
Screening Cc1cc([N+](=O)[O-])nn1CC(=O)N/N=C/c1ccccc1O returned AmpC no deterg -15.3%, CHX counter 23.8*, NS1 function inh -2.4%, AmpC inh detg -14.1% and Shiga toxin inh 57.5*.
For CC(NC(=O)CCCn1c(=O)c2cccn2c2cccnc21)c1ccccc1 (stereo unspecified) the results were AmpC inh detg -3.2%.
Screening COc1ccc(CC(=O)Nc2nc(-c3cccc([N+](=O)[O-])c3)cs2)cc1 returned AmpC no deterg -1.2%, CHX counter -2.9, NS1 function inh 5.9%, AmpC inh detg -0.2% and Shiga toxin inh 8.5.
`O=C(O)Cn1c(=O)c(-c2ccccc2)nc2ccccc21` gave AmpC no deterg -8.4%, CHX counter 4.0, NS1 function inh 18.0%, AmpC inh detg -12.4% and Shiga toxin inh -3.5.
`CCOc1cc(/C=N/NC(=O)c2c(-c3ccccc3)noc2C)ccc1O` gave AmpC no deterg -25.7%, CHX counter 3.0, AmpC inh detg 1.8% and Shiga toxin inh 3.3.
Screening Cc1ccc2oc(-c3cc(NC(=O)c4ccc5c(c4)OCCO5)cc(C)c3O)nc2c1 returned AmpC inh detg -3.2%.

High-throughput results from PubChem BioAssay.
